This is a sample that favours compounds with a hit; in the whole collection about 11% have one here.
AMA1-RON2 inh – inhibitors of Plasmodium falciparum AMA1-RON2 interaction; AlphaScreen AMA1-biotinylated RON2 peptide binding; Potency, µM (top dose mostly 58.2 µM), usual class: inhibitors; actives 0.2% (n = 360,000); also: nearly all actives have a fitted effect of over 45% in size
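AMA1 (3D7) with his tag at 25 nM final met compounds first, then biotinylated RON2 peptide at 25 nM; detection used donor plus acceptor beads, 10 µg/mL apiece, read by AlphaScreen after 30 min at room temperature.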
Pf growth 48h – inhibits P. falciparum growth in the first generation, 48 h; P. falciparum luciferase growth in erythrocytes, 48 h; Potency, µM (top dose mostly 28.7 µM), actives largely listed as inhibitors; actives 5.9% (n = 310,000)
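First compound was added to culture medium, then infected red cells at 0.1% parasitemia and 2% hematocrit (final). After incubation at 37 C under 5% CO2, luciferase detection reagent was dispensed and light output recorded.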
HCV inhibitor – inhibitors of hepatitis C virus infection; actives 3.4% (n = 340,000); Potency, µM (doses to about 41.8 µM), hits mostly inhibitors; Huh7.5.1 HCVcc-Cre infection, luciferase reporter, 44 h; AID 651820
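Seed cells (1,000/well) for 4 h; treat with compound and infect with HCVcc-Cre, moi about 0.5. Incubate 44 h, then detect luciferase activity.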
Pf growth 96h – inhibits malaria parasite growth, 96 h. actives 6.9% (n = 320,000). Potency, µM (titrated, usually from 28.7 µM), hits mostly inhibitors. P. falciparum luciferase reporter growth, 96 h
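Infected RBCs, 2% Hct / 0.05% parasitemia final; luciferase-reporter P. falciparum; cpd 96 h, 37 C, 5% CO2; luciferase detection reagent; luminescence.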
Of the large screens only hits and unclear results are named; the others gave an inactive call. Calls follow the shape of the dose curve; as a rule, active = well fitted curve in the direction sought with a large enough effect; inconclusive = small, poorly fitted or top-dose-only effect, or another doubt; inactive = no such curve, though single readings can be large; an effect the other way counts as inactive or inconclusive.

C/C(=N\NC(=O)COc1cccc(C)c1)c1ccc2ccccc2c1O	Pf growth 48h inconclusive, HCV inhibitor 11µM, Pf growth 96h 2.6µM
Cc1ccc(S(=O)(=O)N2CCN(C(=O)CSCc3ccc(C(C)C)cc3)CC2)cc1	Pf growth 48h 9.3µM, HCV inhibitor inconclusive, Pf growth 96h inconclusive
COc1ccccc1NS(=O)(=O)c1cc(NC(C)=O)ccc1N1CCCCC1	Pf growth 96h 9.28µM
O=C(c1cc(F)ccc1F)C1CCCN(C(=O)CCN2CCCCO2)C1 (stereo not drawn)	Pf growth 96h inconclusive
CCN(CC)c1ccc(/C=N/NC(=O)CCC(=O)NCc2ccccc2)c(O)c1	Pf growth 48h 13µM, HCV inhibitor inconclusive, Pf growth 96h inconclusive
Cn1c(=O)c2cc(NC(=O)NCCc3ccccc3)ccc2n1Cc1ccc(F)cc1	none (no result: Pf growth 48h, HCV inhibitor, Pf growth 96h)
Cc1ccc2nc(NC(=O)Cc3cccs3)sc2c1	HCV inhibitor inconclusive (no result: Pf growth 48h)
COc1ccc(-c2csc(N3CCN(S(=O)(=O)c4ccc5c(c4)NC(=O)CO5)CC3)n2)cc1	Pf growth 48h 8.3µM, HCV inhibitor inconclusive, Pf growth 96h 12µM
O=C(CCC(=O)Nc1ccc(F)cc1)N/N=C/c1ccncc1	none
Cc1cccc(NS(=O)(=O)c2cc3c(cc2C)NC(=O)CO3)c1	none
CCOc1ccc(CCNC(=O)c2cccc(C#N)c2)cc1OCC	Pf growth 48h 10µM, HCV inhibitor inconclusive, Pf growth 96h inconclusive
Cc1cccc(N(C(=O)CCC(=O)Nc2cc(C)on2)C(C(=O)NC2CCCC2)c2cccnc2)c1 (stereo not drawn)	none
Cc1cc(C)cc(OCC(=O)Nc2ccccc2N2CCCCC2)c1	none (no result: Pf growth 96h)
COc1ccccc1NC(=O)COC(=O)c1c(C)nn(-c2ccccc2)c1C	HCV inhibitor 14µM
CC(C)N1CCN(Cc2cccn2-c2nccs2)CC1CCO (stereo not drawn)	Pf growth 48h inconclusive, Pf growth 96h inconclusive
O=C(CN1C(=O)NC(c2ccccc2)(c2ccccc2)C1=O)N1CCOCC1	none
O=C(N/N=C/c1cccc(F)c1)c1c(O)c2ccccc2[nH]c1=O	HCV inhibitor 13µM
COc1ccc(/C=C(/NC(=O)c2ccco2)C(=O)N2CCCC2=O)cc1	none
COc1ccc(C(=O)/C(C#N)=N/Nc2cccc([N+](=O)[O-])c2)cc1	HCV inhibitor 11.2µM
COc1ccc(C2C(C(=O)N3CCN(c4ccccn4)CC3)CC(=O)N2c2ccc(OC)cc2)cc1 (stereo not drawn)	Pf growth 48h 4.65µM
C=CCn1c(SCC(=O)Nc2cccc(S(N)(=O)=O)c2)nc2sc(C)c(C)c2c1=O	HCV inhibitor inconclusive (no result: Pf growth 48h, Pf growth 96h)
Cn1c(CC(=O)Nc2ccccc2C(F)(F)F)c(Sc2ccccc2)c2ccccc21	Pf growth 48h 15µM
O=C(COc1coc(CN2CCc3ccccc3C2)cc1=O)Nc1ccc(Cl)cc1	Pf growth 48h inconclusive
O=C(O)C1CCN(C(=O)c2ccccc2N2C(=O)[C@@H]3Cc4c([nH]c5ccccc45)C(c4cccc(Cl)c4)N3C2=O)CC1 (stereo partly drawn)	Pf growth 48h inconclusive, Pf growth 96h 9.3µM
O=C(COC(=O)c1cncc(Br)c1)NC1CCCCCC1	Pf growth 48h 3.3µM
Cc1cc(C)cc(NCc2cc(=O)oc3cc(C)c(O)cc23)c1	Pf growth 48h inconclusive, HCV inhibitor inconclusive, Pf growth 96h inconclusive
CCOC(=O)c1cnc(-n2nc(C)cc2C)nc1Oc1ccc(C(=O)OC)cc1	Pf growth 48h inconclusive
Cc1n[nH]c(=S)n1/N=C/c1cccc(OCc2ccccc2)c1	Pf growth 48h 2.6µM
CC(=O)c1cccc(NC(=O)c2ccccc2OCc2ccc(F)cc2)c1	HCV inhibitor inconclusive
CCOc1ccc(/C=C(\C)C(=O)c2c(C)cc(C)[nH]c2=O)cc1	none
CCCn1c(=O)c2c(nc3n2CCN3Cc2ccco2)n(C)c1=O	none
CC1CCCCN1C(=O)/C(=C\c1ccccc1)c1ccccc1 (stereo not drawn)	Pf growth 48h inconclusive, Pf growth 96h inconclusive
O=C(Cc1ccc([N+](=O)[O-])cc1)OCc1c(F)cccc1Cl	none
CC(NC(=O)c1ccco1)C(=O)N1CCN(c2cccc(C(F)(F)F)c2)CC1 (stereo not drawn)	Pf growth 48h inconclusive, Pf growth 96h inconclusive
CCc1nc2ccc(C(=O)NCc3ccc(OC)cc3)cn2c1N(CC)CCOC	none (no result: Pf growth 48h, HCV inhibitor, Pf growth 96h)
CC(=O)NCCNC(=O)C1(C)Cc2c(-c3ccc(NC(C)=O)cc3)ccnc2O1 (stereo not drawn)	none (no result: Pf growth 48h, HCV inhibitor, Pf growth 96h)
COc1ccc(Cl)cc1NC(=O)c1[nH]c(C)c(C(C)=O)c1C	none
COc1cccc(C2c3[nH]c4ccccc4c3C[C@H]3C(=O)N(c4ccccc4C(=O)N4CCCC4C(=O)O)C(=O)N23)c1 (stereo partly drawn)	Pf growth 48h inconclusive, Pf growth 96h inconclusive
CCC1CN(C(=O)N2CCC(C(=O)NCCc3ccc(OC)cc3OC)CC2)c2ccccc2O1 (stereo not drawn)	Pf growth 48h inconclusive, HCV inhibitor 13µM, Pf growth 96h inconclusive
CC(C)(C)[C@H]1COC(=O)[C@@H](Cc2ccc(F)cc2)CC/C=C/C[C@@H](CC(=O)N[C@@H](CO)Cc2ccccc2)C(=O)N1	HCV inhibitor inconclusive (no result: Pf growth 48h, Pf growth 96h)
COc1ccccc1Oc1ccc(S(=O)(=O)N2CCCCC2)cc1NC(=O)CCNC(C)=O	Pf growth 48h 12µM, Pf growth 96h 5.9µM (no result: HCV inhibitor)
CCN1CCN(c2nc3c(c(=O)[nH]c(=O)n3C)n2Cc2ccccc2F)CC1	none
COCC(=O)Nc1ccc(N2CCCC2)c(S(=O)(=O)Nc2ccccc2OC)c1	Pf growth 48h 2.62µM, Pf growth 96h 5.22µM
CC(=O)c1ccccc1OCc1ccc(S(=O)(=O)Cc2ccccc2)cc1	HCV inhibitor 10µM
O=C(O)c1cccc(N/N=C/C2=C(Cl)c3cc(Cl)ccc3SC2)c1	Pf growth 96h 8.3µM
CCCCNc1cc(F)nc(N)n1	none
O=C1/C(=C/c2ccccc2)Nc2ccccc21	Pf growth 48h inconclusive, Pf growth 96h 3.7µM
Cc1noc(C)c1C(=O)NCc1ccccc1F	none
C=CCNC(=O)CC(=O)N/N=C/c1cccs1	Pf growth 96h inconclusive
COc1ccc(C(=O)NC(=S)N2CC(C)OC(C)C2)cc1OC (stereo not drawn)	Pf growth 96h 5.22µM
O=C(Nc1ccc2c(c1)OCO2)[C@@H]1[C@@H]2C(=O)N(C3CCCCC3)C(=O)[C@@H]2C2c3ccccc3C=CN21 (stereo partly drawn)	Pf growth 48h inconclusive (no result: AMA1-RON2 inh)
CCOc1ccc(C(c2c(NC(=O)c3ccccc3)sc(C)c2C)N2CCN(C)CC2)cc1 (stereo not drawn)	Pf growth 48h inconclusive, Pf growth 96h 12µM
CCC(=O)Nc1ccc(C(=O)n2nc(C)cc2C)cc1	none
O=c1c2c(nc3nc(CCc4ccccc4)[nH]n13)CCC2	Pf growth 96h inconclusive
CC1CCCCN1S(=O)(=O)c1ccc(N(C(=O)c2cnccn2)C(C(=O)NC2CCCCC2)c2cccs2)cc1 (stereo not drawn)	Pf growth 48h 12µM, HCV inhibitor inconclusive, Pf growth 96h 8.3µM
O=C(Nc1ccc(Cl)c([N+](=O)[O-])c1)ONC1=NCCCCC1	Pf growth 96h inconclusive
O=C(c1cc(F)c(F)c(F)c1F)N1CCN(C(=O)C2CCCO2)CC1 (stereo not drawn)	none (no result: Pf growth 48h, Pf growth 96h)
Cc1cc(C)n(C(=O)Cn2nc(C)c(Br)c2C)n1	none
CN(C)c1ccc(C(=O)N2CCN(c3cc(C(F)(F)F)nc4ccccc34)CC2)cc1	AMA1-RON2 inh inconclusive, Pf growth 48h inconclusive, HCV inhibitor inconclusive, Pf growth 96h 13µM
CCN(CC)C(=O)c1cccc(NC(=O)c2ccccc2OCc2c(C)noc2C)c1	Pf growth 48h inconclusive, Pf growth 96h inconclusive
CCOC(=O)c1sc(Nc2nc3c(OC)cccc3s2)cc1C	HCV inhibitor 10µM
CCOc1ccc(S(=O)(=O)N2CCN(C(=O)CCOc3ccccc3C)CC2)cc1	Pf growth 48h 10µM, HCV inhibitor inconclusive, Pf growth 96h inconclusive
CCN(Cc1cc2ccccc2[nH]c1=O)C(=O)c1cccc([N+](=O)[O-])c1	none
O=C1C(Cc2ccccc2)Nc2ncnc(N3CCOCC3)c2N1Cc1ccc(Br)cc1 (stereo not drawn)	Pf growth 48h 13µM, HCV inhibitor inconclusive, Pf growth 96h inconclusive
